Compound activity as filed in PubChem BioAssay.
Most compounds without a hit are left out; they make up all but 3.4% or so of the library.
GLS inhibitor: inhibitors of human glutaminase (GLS); GLS enzymatic activity, qHTS titration; Potency, µM (series often up to 45.5 µM), inactives show top-dose activity change, negative = inhibition, actives largely listed as inhibitors; 0.21% of 410,000 active; also: % is scaled to controls: 0 for no effect and ±100 for the full control effect
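Read-out is an Amplex red fluorescence increase coupled through glutamate oxidase and HRP, measured before and after 30 min room-temperature incubation. hKGA is in 45 mM KH2PO4 (pH 8.2) with 0.02% Tween-20; glutamine added as 1mM solution.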
VDR inhibitor: blocks the human vitamin D receptor. P11473. VDR-SRC2-3 peptide fluorescence polarization, 2 h. Potency, µM, for inactives: max response, negative = inhibition, actives largely listed as inhibitors. 0.93% of 400,000 active. AID 504847; also: % is scaled to controls: 0 for no effect and ±100 for the full control effect
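FP read-out; VDR + SRC2-3 coactivator peptide; 23 nl compound by pintool; 2 h RT incubation; reagents held at 4 deg C, protected from light.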
PKM2 activator: activators of human pyruvate kinase M2. P14618. purified PKM2, Kinase-Glo ATP luminescence, activation; response scale: 0% is enzyme alone, no compound. Potency, µM (titrated, usually from 57.5 µM), for the others: top-dose activation, usual class: activators. 0.34% of 260,000 active; also: % is scaled to controls: 0 for no effect and ±100 for the full control effect; nearly all actives have a fitted effect of over 55% in size
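ATP formation by purified human PK-M2, quantified via coupled luciferase luminescence after 1 h at room temperature with 0.1 mM ADP and 0.5 mM PEP final.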
Mito fusion yeast: blocks mitochondrial division or promotes mitochondrial fusion; Potency, µM (series often up to 46.1 µM), inactives show top-dose growth rescue (activation), usual class: activators; 0.23% of 320,000 active; S. cerevisiae fusion-defective mutant growth rescue, CellTiterGlo 48 h; also: % of control where 0% means no effect; nearly all actives have a fitted effect of over 45% in size
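Temperature-sensitive fusion-defective S. cerevisiae (e.g. fzo1-1, mgm1-5) were grown with compound in YPEG medium (3% ethanol, 3% glycerol) for 48 hours at 37C. Growth rescue was measured as viability by CellTiterGlo luminescence after 10 minutes at ambient.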
PLK1 PBD inh: blocks phosphopeptide binding to human PLK1 polo-box domain; P53350; Plk1 PBD binding of FITC phosphopeptide, fluorescence polarization; Potency, µM, inactives show max response, negative = inhibition, usual class: inhibitors; 2.8% of 360,000 active; also: series mostly up to about 57 µM; % is scaled to controls: 0 for no effect and ±100 for the full control effect; nearly all actives have a fitted effect of over 65% in size
GCN5L2 inh: blocks human GCN5L2 histone acetyltransferase; 0.21% of 390,000 active; GCN5L2 HAT assay, ThioGlo1 CoA-SH fluorescence; Potency, µM (top dose mostly 58.9 µM), inactives show at the top dose activity change, negative = inhibition, actives largely listed as inhibitors; Q92830; AID 504327; also: % is scaled to controls: 0 for no effect and ±100 for the full control effect
Target sequence (Q92830 whole entry, looked up): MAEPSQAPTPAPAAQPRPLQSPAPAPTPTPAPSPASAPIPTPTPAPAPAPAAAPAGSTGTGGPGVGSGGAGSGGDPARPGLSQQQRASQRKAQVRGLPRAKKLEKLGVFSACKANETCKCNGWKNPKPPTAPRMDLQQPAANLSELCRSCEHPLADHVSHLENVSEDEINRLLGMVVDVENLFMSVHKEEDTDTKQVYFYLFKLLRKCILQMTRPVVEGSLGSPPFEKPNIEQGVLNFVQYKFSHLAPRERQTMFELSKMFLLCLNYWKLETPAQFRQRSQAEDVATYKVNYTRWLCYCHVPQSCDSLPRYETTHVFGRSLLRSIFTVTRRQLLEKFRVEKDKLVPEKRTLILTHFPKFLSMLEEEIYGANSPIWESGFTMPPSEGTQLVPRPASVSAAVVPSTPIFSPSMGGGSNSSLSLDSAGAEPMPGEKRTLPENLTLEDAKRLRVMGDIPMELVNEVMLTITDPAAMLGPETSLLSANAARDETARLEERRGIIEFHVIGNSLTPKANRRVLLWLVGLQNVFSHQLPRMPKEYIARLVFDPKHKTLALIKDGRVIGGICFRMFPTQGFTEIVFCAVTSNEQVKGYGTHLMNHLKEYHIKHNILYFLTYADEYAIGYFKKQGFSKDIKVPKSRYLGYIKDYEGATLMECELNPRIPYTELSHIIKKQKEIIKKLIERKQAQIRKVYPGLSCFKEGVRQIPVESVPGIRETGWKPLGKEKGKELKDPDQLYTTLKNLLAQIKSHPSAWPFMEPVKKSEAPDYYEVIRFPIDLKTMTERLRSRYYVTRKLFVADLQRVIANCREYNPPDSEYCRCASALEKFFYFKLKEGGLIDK
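qHTS, 1536-well. 20nM enzyme, pH 7.5 HEPES/EDTA/Tween-20 buffer; 15 min compound preinc., RT. Start: 75uM H3(1-25), 70uM AcCoA, 50uM ThioGlo1. Read Ex340/Em540 at t=0 (autofluorescence flag) and t=20 min.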
Active calls of the source: *; ? = inconclusive; · = no result given; [ ] = remark or other dose. Calls follow the shape of the dose curve; as a rule, active = well fitted curve in the direction sought with a large enough effect; inconclusive = small, poorly fitted or top-dose-only effect, or another doubt; inactive = no such curve, though single readings can be large; an effect the other way counts as inactive or inconclusive. Potency is read from the fitted curve at half-maximal effect.

SMILES	GLS inhibitor	VDR inhibitor	PKM2 activator	Mito fusion yeast	PLK1 PBD inh	GCN5L2 inh
CCOC(=O)C1CCN(S(=O)(=O)c2ccc(CC)cc2)CC1	?	40µM*	15%	10%	8.4µM*	0%
O=C(Cc1ncc(C(F)(F)F)cc1Cl)NCc1cccnc1	1%	16%	·	-18%	0%	-6%
C[n+]1c(-c2ccccc2)cc2c(=Cc3ccc([N+](=O)[O-])cc3)c3ccccc3n21	10µM*	?	·	·	2.1µM*	·
COC(=O)c1ccc(Sc2ccc(C)cc2)c(N)c1	-24%	-25%	1%	15%	27µM*	-25%
CCC(Sc1ncccc1Nc1ccccn1)C(=O)O (stereo unspecified)	16%	?	·	·	-6%	·
CN1CCN(/C=N/c2sc3c(c2C#N)CCCCC3)CC1	12%	-10%	-6%	8%	-9%	-3%
COc1ccccc1CNC(=S)Nc1ccc(S(N)(=O)=O)cc1	0%	4%	·	-2%	21µM*	-12%
Cc1ccccc1NC(=O)Cn1nc(-c2ccc(F)cc2)c2cnc3ccccc3c21	-4%	10%	·	·	·	0%
COC(=O)c1cccc(-n2sc3ccccc3c2=O)c1	11µM*	?	·	15%	2.7µM*	1.6µM*
CCCCCCCCCC(=O)NO	-2%	0%	·	·	·	-3%
O=C1c2cc(Br)ccc2O[C@@H](c2ccc3c(c2)OCO3)[C@@H]1O	·	-2%	·	·	·	·
CC(C)OC(=O)CC(=O)CSc1nc(-c2ccc(F)cc2)cc(-c2ccccc2)c1C#N	-5%	?	8%	2%	24µM*	-4%
S=c1[nH]nc(Nc2ccc(Cl)cc2)s1	-20%	?	-8%	16%	13µM*	-25%
Cc1ccc(C(=O)Nc2nc(=O)n(C(=O)c3ccccc3Cl)s2)cc1	1%	18µM*	-8%	7%	?	2%
O=[N+]([O-])c1ccc(S(=O)(=O)c2ccccc2)nc1	3%	40µM*	·	-120%	5.3µM*	47%
Cc1ccc(CNC(=O)CNS(=O)(=O)c2cccs2)cc1	-9%	10%	·	·	·	-3%
CC(C)c1ccccc1NC(=O)COC(=O)Cc1cccc(C(F)(F)F)c1	29%	?	-1%	9%	27µM*	-3%
CC1CCc2ccccc2N1CC(=O)Nc1cccc(S(=O)(=O)N2CCCC2)c1 (stereo unspecified)	31%	28%	·	8%	3%	-11%
O=C(Nc1ccc(/C=C/c2ccc(NC(=O)c3cc(S(=O)(=O)O)c4cccnc4c3O)cc2S(=O)(=O)O)c(S(=O)(=O)O)c1)c1cc(S(=O)(=O)O)c2cccnc2c1O	-117%	·	·	·	·	·
Cc1cc2nc3c(=O)[nH]c(=O)nc-3n(C)c2cc1C=O	·	-29%	·	·	·	28µM*
COc1ccc(N(CC(=O)Nc2cc(C)ccc2C)S(=O)(=O)c2ccc(OC)c(OC)c2)cc1	-2%	11%	·	·	·	13%
CC1SC(=S)N(c2ccc(N(C)C)cc2)C1=O (stereo unspecified)	30%	32µM*	·	7%	?	?
O=S(=O)(c1ccccc1)N1N=C(c2ccc(Br)cc2)CC1c1ccco1 (stereo unspecified)	?	?	·	13%	3µM*	-1%
CC1CC(=O)N(CC(=O)Nc2ccc(OC(F)(F)F)cc2)c2ccccc2S1 (stereo unspecified)	1%	9%	·	·	·	-8%
CCc1nnc(NS(=O)(=O)c2ccc(NC(=S)NC(=O)/C=C/c3ccccc3)cc2)s1	-22%	-30%	1%	-1%	?	-3%
SMILES	GLS inhibitor	VDR inhibitor	PKM2 activator	Mito fusion yeast	PLK1 PBD inh	GCN5L2 inh
CCOc1ccc(C(=O)OC(C)C(=O)N2CCN(Cc3ccccc3)CC2)cc1 (stereo unspecified)	-11%	-8%	·	·	2%	3%
O=[N+]([O-])c1ccccc1SNc1ccccc1	4%	·	·	·	-9%	·
COC(=O)C[C@@H]1OC[C@H](Cc2ccccc2)N1S(=O)(=O)c1ccc(C)cc1	·	·	·	·	-6%	·
COc1cccc(NS(=O)(=O)c2cc(C)ccc2OC)c1	58%	?	14%	-6%	8.4µM*	2%
Cc1ccc(Cl)cc1NC(=O)CSc1sc2c(O)cc(=O)[nH]c2c1C#N	9%	7%	3%	-4%	?	-14%
O=C(/C=C/c1cccs1)Nc1cccc(NC(=O)/C=C/c2cccs2)n1	8%	-23%	-19%	14µM*	4%	-3%
COc1ccc(-c2nnn3c2nc(NCCc2ccc(OC)c(OC)c2)c2ccccc23)cc1	0%	-7%	·	·	·	-9%
N#Cc1nc(N)nc(N2CCCCC2)n1	·	-12%	·	·	·	·
O=C1C=C(c2cccc(Cl)c2O)C[C@@H](c2ccc3c(c2)OCO3)C1	27%	-6%	·	11µM*	-5%	-1%
CC1(C)CC(c2nc(-c3ccc(Br)cc3)cs2)CCS1 (stereo unspecified)	6%	?	-5%	0%	3.8µM*	-12%
Cn1nc([N+](=O)[O-])nc1N1CCOCC1	8%	10%	-5%	-6%	-8%	-1%
CCCCNC(=O)c1sc(=S)n2c1[nH]c(=O)c1ccccc12	?	?	8%	-21%	27µM*	-11%
COc1ccc(C)cc1S(=O)(=O)Nc1cccc(C)c1	-2%	14%	8%	-1%	0%	-1%
O=C(NCc1ccc(F)cc1)N1CCc2ccccc2C1	7%	-15%	-1%	16%	-4%	-6%
COc1ccc(CCNC(=O)c2c[nH]n3c(=O)c(Cc4ccccc4Cl)c(C)nc23)cc1OC	1%	7%	·	·	·	28µM*
Brc1ccc(-c2nc3ncccn3c2NC2CCCCC2)o1	-20%	-20%	-1%	3%	21µM*	-6%
COc1cc(CNc2ccc(N3CCCCC3)cc2)ccc1OCC(=O)NC(C)(C)C	26%	8%	9%	-5%	0%	-7%
Cc1noc(C)c1-c1cncnc1NCCN1CCOCC1	·	?	·	·	·	1%
CCOC(=O)c1nc(S(C)(=O)=O)ncc1Cl	8%	56µM*	2%	-13%	21µM*	2%
COc1ccc(N2CCN(CCC(=O)c3ccc4ccccc4c3)CC2)cc1	11%	71µM*	·	17%	6.7µM*	-6%
Cc1ccc(NS(=O)(=O)c2cc(Br)cnc2N)c(Cl)c1	3%	-4%	·	2%	-14%	-2%
COc1ccc(NC(=O)COC(C)=O)cc1Cl	10%	-6%	4%	-1%	27µM*	-5%
O=S(=O)(Nc1c(F)cccc1F)c1ccc2c(c1)OCCO2	0%	-4%	-4%	3%	-1%	2%
